In the supplement of paper PMC11417369:
In all, about 25,000 sequences were measured (“ln(normalized median fluorescence intensity)”: median about 6.7, highest 2% from about 10 on). This excerpt belongs to a sample that is enriched for the highest values.

What follows are sequences tested on PfHDP1 homeodomain (GST-tagged) (assay: gcPBM binding intensity (ln(normalized median fluorescence intensity)); higher = stronger DNA binding).
Procedure, shortened: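 DNA-binding domains from P. falciparum, fused to GST and produced in E. coli, were put on an Agilent 4 × 180k double-stranded probe array for 1 h in 1× PBS holding 1% milk, 0.2 mg/ml BSA, 0.5% salmon testes DNA and 0.03% Triton X-100. Probes were primer-extended, 36 bp long and drawn from intergenic genomic regions, with negative controls included. After Alexa488 anti-GST antibody detection and a 488 nm scan, binding intensity was set as the highest Masliner-normalised natural-log median intensity across replicate spots of either probe orientation.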

Sequence	gcPBM binding intensity (ln)
AAAATAATCTTATGCACACCAAAAATTTATATAATC [CACACA_site1235]	10.6
ATGCTTTTGTCATGTGCACACACGTATATATTATAT [CACACA_site4163]	11
TCATATAATATTTATATGCACACTTTTCTATATATA [CACACA_site4075]	8.75
TATATATATATATGTGCACACATAATAAAAAAAAAA [CACACA_site3830]	10.1
AAAAGATAATTATGCACACACACACCCCCACCCAAC [CACACA_site2570]	10.5
GAGATTTATTTATGTGCACACTAGAACAATTGGATC [CACACA_site2090]	10.5
ATTAGTATATTTCTCTGTACTTACATTAAAATATAA [XGTACX_site2217]	6.41
CTTTATATATATTGCGTGCACATTTTTTTTTTTTTT	9.4
AAAAAAAAGAAAGAAAGTACAAATTATAAAATGAAC [XGTACX_site860]	6.62
TTTGTTTTTTTGAGAGTGCAATATATATAAAAAGGG [GTGCAC_site9691]	9.35
AACATTTTAAAACAGACACACACCAAAAAAAAAAAA [CACACA_site257]	6.26
AAAAAAAAAAAAAACACACACACACCCATAAATATA [CACACA_site151]	6.87
GAGTGAAATATGCAAACACACACGAGAAAAATGTAT [CACACA_site3196]	7.15
TGTATTAAATTTTGAACACACAAAATAAAACATATA [CACACA_site1672]	6.54
GTGCATATATGATATACACACAATATAATAGTATGT [CACACA_site2460]	7.18
AAAAAAAAAAAAGGCACACAAACATATGTAGACATA [CACACA_site2284]	6.61
TGTATATGGTTTGTGCAAAAATTTATTAATGTGTAA [TGCATGCA_negctrl_site374]	10.1
TCTAGGAAAAATTATAGTACACAAAAATATATATAT [XGTACX_site4136]	7.95
TTCTGTATATAGTGTGCACACAATTAAAAAAAAAAA [CACACA_site8400]	10.8
TATTTTTTCCTTTGTTTTTTAAACTATCTTAACTAA [XGTACX_negctrl_site519]	6.37
AATAAAATGGAATACGGTACACATAATCCTAAAATG [XGTACX_site926]	6.4
AGTGATTATTAATAATGTACATATCTATAAATATAT [XGTACX_site4734]	6.43
TATATTATATATATATGTACATATGGCAAAACATTA [XGTACX_site7958]	7.12

Sequence	gcPBM binding intensity (ln)
AACAATTAGAACTTTGCACACTTCTATATATTTTGT [CACACA_site674]	10.2
AGAAAGAAAATATATACACACAAAAAAAAATATATA [CACACA_site1412]	6.61
TATATAATATATAAATGTACTTTTGTCTTATATGAA [XGTACX_site7211]	6.32
AACGGGGGTAGTTTTATGCACACGTTTATTAATGCT [CACACA_site3173]	9.56
TTGTTTTCACCAAATACACACAAGCATACACCCCAT [CACACA_site2717]	7.34
CAAGCTATGTATTCTACACACACATACACCCATATA [CACACA_site9133]	7.22
GATAAATGTATATATGCATGCACATATATTTATACA [TGCATGCA_site748]	8.96
TATTTATACATACATACACACATATAGATTTATATT [CACACA_site7851]	6.85
TTATAATTTTAATGTGCACACAATTAAAATATTATA [CACACA_site5172]	10.2
GTGTACAGTTTTTGCACACATATAAATAAAAAAAAG [CACACA_site3599]	10.2
TAACTTAATTTTAATGCACACAATTTATATATATAT [CACACA_site6022]	10.5
AAAAAATAAAAAGATACACACATATGTATAATATAC [CACACA_site1496]	6.83
AAAATATAAAATAATGCACACATAAACAAAAAATCA [CACACA_site8382]	10.5
TATATATTATATATATGTACATATTGTTGTGTATAT [XGTACX_site767]	7.15
AAGGAGAAATATTGCACACGTGCAAAATGGTATGAG [CACACA_site259]	10.8
AAAAAAAAAAAAAAATGTACATATTAAGTATAATTA [XGTACX_site4616]	6.23
TTGTTTTTCTTTGAATGTACTTAATGATTTCCAATT [XGTACX_site2499]	6.44
TATATTAACAAAATGGTGCAATAATTTCTATATTGT [GTGCAC_site9430]	10.4
ATTGAATATGTAAATGCACACCAAAAAAAAAAAAAA [CACACA_site9189]	9.61
ATGACTCTCAAGTTTGCACACATTTATATTTTTTAA [CACACA_site2605]	10.5
TATTCTAGTCTGCTTACACACATATTTATATTTATA [CACACA_site7432]	7.53
TAAAATATATTTTTCTGTACACAAAAATATATTAAA [XGTACX_site2813]	6.24
ATAATATAAATACAAACACACAATTGTGTCCACATT [CACACA_site6920]	6.79

Sequence	gcPBM binding intensity (ln)
TACAAAATAAAAATAATTCTTTCAAAAAATAATAAA [XGTACX_negctrl_site368]	5.86
CAATGTTAATATAATACACACAATATGTATTTGTCT [CACACA_site1162]	6.8
AATTTAATATAATGCACACATAAAAAAAAAATCAAA [CACACA_site1]	9.95
TTATAAAAGAAAAAAAAAAAAAAAAAAAAAAAAAAA [CACACA_negctrl_site1006]	6.11
TTTTTTTTTTTTTATTGTACTTATTTTTTTATGTTT [XGTACX_site7725]	5.96
ATTAAAAATTCAATTGCACACGCACATATTTTAATA [CACACA_site8618]	9.92
CATTATATGATTTATGTGCACATTCATTTATTTTAA	10.8
TGTTAAAATTATTTGGTGCACTTGTTTTACCTTATT	9.92
AAAAAAAATGGATGATCACACACTTCATAAAAATTG [CACACA_site2213]	6.14
AATATCATCAAACGCACACATACATAAATATATTAT [CACACA_site2174]	7.74
GCACCAAAAAAAAGACGTACAGTTATATTAAAATAG [XGTACX_site8926]	6.7
TATTTATTGTGACACTTTTATTATTTTATGATAAAA [CACACA_negctrl_site37]	6.6
ATAAATACATATGTGTGTACACATTATATATATATA [XGTACX_site1486]	9.17
ATATATATATATTGCACACACAATTATTATTATTAT [CACACA_site2299]	10.6
AAACAATTATTATATTGTACATATATTACATTATTA [XGTACX_site1089]	6.23
TACCCTTGCATGTAGGTGCAATTTTTTTTTTTTTTT	9.32
AGTAGTCTGGAGAAAAGTACACAGTATCTGGTAACA [XGTACX_site2034]	6
TTCCTTTGTCCTAACTGTACTCAAATTTATTAGTGG [XGTACX_site226]	7.04
ATAACATTCTATGTTGCACACAAAGAGAAAAATTTA [CACACA_site9322]	9.12
TATATAGATATGATAGTGCATTTTTAGAAAACATAA [GTGCAC_site9962]	7.95
AAAAAAAAATATATATATATATATATATTTATGTAT [GTGCAC_negctrl_site483]	6.92
TATATCTTAATATTTACACACATGCGCACCCATAAA [CACACA_site5349]	7.52
ACCTATTTCAAACACACACACACACTAGCAAACATA [CACACA_site4695]	7.26

Sequence	gcPBM binding intensity (ln)
TATAATATTCCTTTTTAACACACATATGAACAAATA [CACACA_site7932]	6.77
TATAATAATACTTATTGTACTATTAGTTTAATTCAT [XGTACX_site6638]	6.15
TAATTATCACATTGCACACACATTTCCTTTTACATT [CACACA_site3443]	9.61
TTTTTTATTTTATTTTTTTCTGCTTATCCACATTAG [XGTACX_negctrl_site108]	6.48
GTACACATATAATATACACACAACAAATATGCACAT [CACACA_site1010]	10.6
TTTTGAATATTTGGTCGTACGTAAAAATAGATAATT [XGTACX_site5755]	6.75
CATATATATCGTAATGCACACATGTAATTTCATAAT [CACACA_site811]	10.7
ATATTTTACATATTTGCACACATATATTTATATACA [CACACA_site855]	10.7
TATAAATTAAAATGTGTGCACTAAATTGAAATAGAA	10.6
ATAGAACTATATTGCACACATAATATATATATATAT [CACACA_site3189]	10.7
TATATATAATATTATACACACATATCTGCATAATAT [CACACA_site4202]	7.05
ATATTGACAAATATTACACACATATATATATATATA [CACACA_site4079]	9.39
TTTTTTTTTTTATGTGCACACAAAAGATGCTTATAT [CACACA_site2347]	10.7
ATTAAGACACATTGCACACGTGCACCCATAGAAAAA [CACACA_site408]	10.5
CTTTTTTTTTGATGTTGTACATATATATTATATAAT [XGTACX_site1321]	6.9
AAAAATAAAATATATACATGCATATACATATTATAT [TGCATGCA_site668]	6.31
TATAAATACATACATACACACATATATATATATATT [CACACA_site6116]	6.81
GTTGTTATATAAAATTGTACATAAAAAACAAAATAT [XGTACX_site5313]	6.8
TTTTCTATAAGATTTGCACACAACTTATTCTATTAA [CACACA_site3752]	10.6
AAAAATAAAAAAATAAAAAATAAAAAAATAAAAAAT [CACACA_negctrl_site1425]	6.64
TTTTTTTTTTTTTTTTGTACATATTTTTAAACTATA [XGTACX_site2897]	6.24
